# Reference: PubChem BioAssay (NCI)
# Where “and” joins values, the source holds several entries; their conditions need not be identical. Identical values can stand only once. Compounds without any hit were thinned out: in the full panel of roughly 83,000, 20% have a hit.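 Cell lines were cultured in 96-well plates, exposed to a single compound concentration, and assessed for percent growth 48 hours later.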 Calls of active or inactive are those of the source.
# Tested on: EKVX NSCLC
# Experiment: NCI-60 one-dose screen, 48 h (100 = growth as untreated, 0 = no growth, -100 = all killed)
# Conditions: 10 µM unless noted
# Description: Growth inhibition of the EKVX human Non-Small Cell Lung tumor cell line is measured as a screen for anti-cancer activity. Cells are grown in 96 well plates and exposed to the test compound for 48 hours. Compounds are tested at a single concentration, which is 10^-5 M for most compounds. The reported endpoint is percent growth (GI% or GIPRCNT), where numbers from 0 - 100% represent growth inhibition, and numbers from -100% - 0 represent cell death. For example, a value of 40 represents 60% growth inhibition. A value of 0 means no net growth occurred over the course of the experiment. A value of -40 indicates 40% of cells at the beginning of the experiment died by the end of the experiment. A value of -100 means all cells are dead at the end of the experiment.
# NCI-60 Human Tumor Cell Lines Screen was performed using the standard one-dose NCI protocol, which is described in more detail at https://dtp.cancer.gov/discovery_development/nci-60/default.htm.
# Compounds with GIPRCNT values below 10 were considered active. Activity score was based on GIPRCNT using the following formula: […]
# Score is 0 for GIPRCNT values of 100 or above, 50 for GIPRCNT values of 0, and 100 for GIPRCNT values of -100.
row,SMILES,growth
1,COc1cc([C@@H]2c3cc4c(cc3[C@H](O)[C@H]3COC(=O)[C@@H]23)OCO4)cc(OC)c1OC,28.6% (inactive) and 35.4% (inactive)
2,S=c1ccc2ccccc2[nH]1,107% (inactive) and 103% (inactive)
3,COc1ccc(/C=N/Nc2nc3ccccc3s2)cc1,67.4% (inactive)
4,CCOC(=O)c1csc(N)n1,99.2% (inactive) and 99% (inactive)
5,CCc1ccc(OC(=O)CCl)cc1,98.6% (inactive)
6,CCN(C)c1ccccc1,87.5% (inactive)
7,CCN(CC)Cc1cc2[nH]c3c4ccc(Cl)cc4ncc3c2cc1OC,83.5% (inactive) and 75% (inactive)
8,CCCCCc1cc[n+](CC(=O)c2ccccc2)cc1,90.4% (inactive)
9,C/C(=C\c1ccccc1)C(O)C(=O)c1nc2ccc([N+](=O)[O-])cc2[nH]c1=O (stereo not given),92.6% (inactive)
10,COc1ccc(CCl)c(C)c1OC,104% (inactive)
11,COCCNC(C)=O,105% (inactive)
12,O=C(O)C#Cc1ccc(Cl)cc1,104% (inactive)
13,COCCCNC1=C(C#N)C(=O)NC(c2cccs2)S1 (stereo not given),84% (inactive)
14,CN1C2C=CC(=O)C1C1C(=O)N(c3ccccc3)C(=O)C12 (stereo not given),106% (inactive)
15,COc1cc(NCCCCCNC(C)C)c2ncccc2c1,95.5% (inactive) and 105% (inactive)
16,Clc1ccc2c(c1)N(C1CCCN(Cc3ccccc3)C1)c1ccccc1S2 (stereo not given),74.4% (inactive)
17,O=C(O)c1cccc(Br)c1,105% (inactive) and 101% (inactive)
18,O=C(c1ccc(Cl)cc1)C1C(c2ccccc2)C1[N+](=O)[O-] (stereo not given),105% (inactive)
19,COc1cc(NCCCCCCCNC(C)C)c2nccc(C)c2c1,82.9% (inactive) and 50.6% (inactive)
20,O=COCCCc1ccccc1,98.8% (inactive)

row,SMILES,growth
1,CC(=O)/C(N=Nc1ccc(S(=O)(=O)c2ccc(N=N/C(C(C)=O)=C(/C)O)cc2)cc1)=C(\C)O,116% (inactive)
2,CCOC(=O)c1ccc(N2C(=O)C(Cl)(c3ccccc3)C2c2ccco2)cc1 (stereo not given),61.2% (inactive)
3,O=C1CCC(=O)N1CC1CC2CCC1C2 (stereo not given),99% (inactive) and 83.1% (inactive)
4,CN(C=O)c1ccccc1,86.6% (inactive)
5,O=C(N=C1C(=O)C2(CCCCC2)C2(N=C(c3ccccc3)OC2=O)C12CCCCC2)c1ccccc1 (stereo not given),70.5% (inactive)
6,CC1(C)OC(=O)C(=Cc2ccc(C#N)cc2)C(=O)O1,102% (inactive)
7,CCCC(=O)Oc1ccc(CC)cc1,99% (inactive)
8,CC(=O)Oc1cc(C)c(OC(C)=O)c(C)c1C,95.8% (inactive)
9,Cc1onc(-c2c(F)cccc2Cl)c1-c1ncc(-c2ccc(Cl)cc2)o1,53% (inactive)
10,OCc1ccccc1F,110% (inactive)
11,COC(=O)c1ccccc1Cl,99.9% (inactive)
12,O=[N+]([O-])c1ccc(N2CCN=N2)cc1,85.7% (inactive)
13,Cc1cc(NC(=O)NC(=O)c2ccccc2N(C)C)ccc1Oc1ncc(Br)cn1,47.7% (inactive) and 42.5% (inactive)
14,NC1=NC(c2ccccc2)N=C(Nc2ccccc2)N1 (stereo not given),79.3% (inactive) and 90.5% (inactive)
15,CC(=O)Oc1ccc(C2(c3ccc(OC(C)=O)cc3)C(=O)Nc3ccccc32)cc1,86% (inactive) and 85.8% (inactive)
16,CC(=O)Nc1ccc(OC(C)=O)cc1,49.5% (inactive) and 99.5% (inactive)
17,COc1ccc(-n2[nH]c3c(cnc4ccccc43)c2=O)cc1,89% (inactive)
18,O=[N+]([O-])c1ccc(NC(c2ccccc2)c2ccc3cccnc3c2O)cc1 (stereo not given),19.9% (inactive)
19,N#Cc1ccc(/C=C/C(=O)c2ccccc2)cc1,95.9% (inactive) and 111% (inactive)
20,CC1CCC(=O)N1c1ccc(N)cc1 (stereo not given),104% (inactive)
